Screening results deposited in PubChem by National Center for Advancing Translational Sciences (NCATS).
Shown is part of a subset that was picked to be rich in hits.
IL1B secr inh – qHTS for Inhibitors of Inflammasome Signaling: IL-1-beta AlphaLISA Primary Screen | AID 743279, 2014 | activity change, % at 57.5 µM | 360,000 compounds, 4.7% hits | THP-1 LPS/ATP IL-1B secretion, AlphaLISA, 16 h; active compounds read low; in the data active = activity change below about -50%; inconclusive = mostly about -30% to -49%
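Secreted IL-1B measured by AlphaLISA bead assay after 16 h compound exposure of THP-1 cells; compounds (final up to 57.5 uM) added 1 h before LPS (250 ng/mL) and ATP (1.25 mM) stimulation; lower signal means less secretion.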
TDP1 cell noCPT – qHTS for Inhibitors of human tyrosyl-DNA phosphodiesterase 1 (TDP1): qHTS in cells in absence of CPT | DT40 Tdp1-/- hTDP1 cells, no CPT, ATP luminescence, 48 h | 420,000 compounds, 15% hits | Potency, µM (top dose mostly 46.2 µM), without a hit: at the highest dose activity change, negative = growth inhibition, usual class: inhibitors | AID 686978, 2013; also: potency is read from the fitted curve at half-maximal effect; nearly all actives have a fitted effect of over 55% in size
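Chicken DT40 Tdp1-/- cells stably complemented with human TDP1 were seeded at 400 cells/well with DMSO in place of 20 nM camptothecin. After compound pinning, cells grew at least 48 hr at 37 °C; viability read by CellTiter-Glo luminescence.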
HT1080NT lethal – qHTS for induction of synthetic lethality in tumor cells producing 2HG: qHTS for the HT-1080-NT fibrosarcoma cell line; 360,000 compounds, 1.6% hits; Potency, µM (series often up to 46.1 µM), inactives show top-dose activity, negative = less viability, actives largely listed as cytotoxic; AID 686970, 2013; HT-1080-NT fibrosarcoma viability, CellTiter-Glo ATP luminescence, 48 h;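 also: NT is the 2HG producing partner of a matched IDH1 knockdown line; potency is read from the fitted curve at half-maximal effect; 0% = DMSO-treated cells and -100% = media-only wells without cells; nearly all actives have a fitted effect of over 55% in size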
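A 48-hour cytotoxicity screen used HT-1080-NT cells plated 2 hours before compound delivery. ATP-based CellTiter-Glo luminescence measured viability, normalized to DMSO and no-cell controls.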
HT1080 IDH1KD tx – qHTS for induction of synthetic lethality in tumor cells producing 2HG: qHTS for the HT-1080-IDH1KD cell line; HT-1080 IDH1 knockdown viability, ATP luminescence, 48 h; Potency, µM (top dose mostly 46.1 µM), for inactives: at the highest dose activity, negative = toxicity, actives largely listed as cytotoxic; 360,000 compounds, 2% hits;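 also: potency is read from the fitted curve at half-maximal effect; 0% = DMSO wells and -100% = cell-free medium wells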
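Knockdown cells (IDH1KD HT-1080) received compounds 2 h after plating at 750 cells/well and were kept 48 h at 37 °C in 5% FBS RPMI. A CellTiter-Glo luminescence read gave % activity for curve fitting.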
ALOX12 inh – Primary qHTS assay for inhibitors of human arachidonate 12S-lipoxygenase (ALOX12): Round 2. purified 12hLO, xylenol orange hydroperoxide absorbance. Potency, µM (series often up to 108 µM), without a hit: at the top dose activity change, negative = inhibition, usual class: inhibitors. 580,000 compounds, 1.1% hits. AID 1671190, 2021; also: potency is read from the fitted curve at half-maximal effect
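Hydroperoxide product was detected by ferrous iron/xylenol orange as the 573 to 405 nm absorbance ratio. Arachidonic acid at 40 uM (final) was turned over for 30 min at room temperature by 150 nM human 12hLO, pH 7.0 Hepes buffer, after 15 min compound preincubation.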
TDP1 cell CPT – qHTS for Inhibitors of human tyrosyl-DNA phosphodiesterase 1 (TDP1): qHTS in cells in presence of CPT; AID 686979, 2013; 420,000 compounds, 12% hits; Potency, µM (top dose mostly 46.2 µM), inactives show top-dose activity change, negative = growth inhibition, most hits filed as inhibitors; chicken DT40 Tdp1-/-;hTDP1 cells + 20 nM CPT, ATP luminescence, 48 h; also: potency is read from the fitted curve at half-maximal effect; nearly all actives have a fitted effect of over 55% in size
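Cell growth measured by CellTiter-Glo luminescence after a minimum 48 h, 37 C compound exposure with 20 nM CPT in Tdp1-knockout DT40 cells stably expressing hTDP1, seeded 400/well; qHTS titration format.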
An asterisk follows results filed as active; ? = inconclusive; / = no result given; [ ] = another dose, or the depositor's remark. Unless noted, calls follow the shape of the dose curve; as a rule, active = well fitted curve in the direction sought with a large enough effect; inconclusive = small, poorly fitted or top-dose-only effect, or another doubt; inactive = no such curve, though single readings can be large; an effect the other way counts as inactive or inconclusive. Unless noted, % is scaled to controls: 0 for no effect and ±100 for the full control effect.

SMILES | IL1B secr inh | TDP1 cell noCPT | HT1080NT lethal | HT1080 IDH1KD tx | ALOX12 inh | TDP1 cell CPT
COc1ccc([N+](=O)[O-])c(S(=O)(=O)c2ccc(Cl)cc2)n1 | -95* | 0.65µM* | 23µM* | 8.2µM* | -24% | 1µM*
CCOC(=O)C1=C(C)Nc2sc(C(=O)c3ccc(C)cc3)c(N)c2C1c1ccc(C(=O)OC)cc1 (stereo unspecified) | -29 | ? | 1% | -17% | ? | ?
COc1ccc(-c2c(C(C)=O)c(C)nc3sc4c(c23)NC(c2ccccc2)NC4=O)cc1 (stereo unspecified) | 33 | -27% | 3% | 6% | -1% | 1%
O=C(CN(c1cc(C(F)(F)F)ccc1Cl)S(=O)(=O)c1ccccc1)NCCc1ccccc1 | / | 21µM* | / | / | ? | ?
CCN1CCN(C2CCCCC2NS(=O)(=O)c2ccccc2)CC1 (stereo unspecified) | 26 | 20% | -2% | -3% | 0% | -6%
COc1ccc(S(=O)(=O)N2CCN(CC(=O)Nc3cccc(F)c3)CC2)cc1 | 0 | -3% | -3% | 6% | 0% | -7%
CS(=O)(=O)N1CCN(C(=O)CNc2cccc(F)c2)CC1 | / | / | / | / | 9% | /
COC(=O)[C@@H]1Cc2ncn(Cc3ccc(Cl)cc3)c2CN1CCCc1ccccc1 | / | / | / | / | 78%[176 µM] | /
COCC(=O)NC[C@@H]1C=C(C)[C@H](Cc2nc3ccc(F)cc3[nH]2)C[C@H]1C(C)C | / | / | / | / | 39%[176 µM] | /
COc1ccc(Cl)cc1N(C)c1nc(N2CCN(S(=O)(=O)c3ccc(C)cc3)CC2)c2ccccc2n1 | / | 6.3µM* | -15% | 19% | / | 8.9µM*
O=C(Nc1ccc2nc(-c3cccs3)[nH]c2c1)c1ccco1 | -10 | ? | -11% | -3% | -14% | ?
Cc1cc(NC(=O)COC(=O)c2cc3ccccc3s2)no1 | / | / | / | / | -1% | /
Cc1ccc(C(=O)NCC(=O)N(C)CC(=O)Nc2ccc(Cl)cc2)s1 | / | / | / | / | -7% | /
CC(NCc1ccc2c(c1)OCO2)c1ccccc1 (stereo unspecified) | -8 | -25% | -2% | -3% | 12% | -16%
O=C(Nc1ccccc1N1CCOCC1)c1ccccc1[N+](=O)[O-] | 5 | -25% | -1% | 7% | -24% | -18%
CCC1(C)CC(CC(=O)O)(c2ccccc2OC)CCO1 (stereo unspecified) | 24 | 1% | 1% | 2%[9.24 µM] | -10% | 11%
COc1ccc(OC)c(Nc2nc3ccc(C)cc3n3cnnc23)c1 | 16 | ? | 8% | 14% | ? | 16µM*
CCN(CCN(C)C)C(=O)C1CCN(S(=O)(=O)c2c(C)noc2/C=C/c2ccccc2F)CC1 | -11 | 4.6µM* | -2% | 0% | ? | 2.9µM*
COc1ccc(-c2nnc(CSc3nc4ccccc4c(=O)n3CC(C)C)o2)cc1OC | -16 | 16µM* | ? | ? | 3% | ?
CCOC(=O)c1c(C)n(C)c2c(C)cc(O)c(OC(=O)CC)c12 | -4 | ? | 9% | 1%[9.24 µM] | 53% | 7.3µM*
CC(C)(C)c1ccc(Cn2nnc3c(=O)[nH]c(C4CCN(C(=O)Cc5cccs5)CC4)nc32)cc1 | -29 | 21µM* | ? | ? | -10% | ?
Cc1ccc(S(=O)(=O)N(CC(=O)N=Nc2c(O)[nH]c3ccccc23)c2cccc(C)c2)cc1 | -1 | 21µM* | ? | 13µM* | 1% | ?
CCCCc1c(CCC)c(=N)c2ccccc2n1C | -77* | 5.2µM* | -15% | 21µM* | ? | 23µM*
Cc1cccn2cc(-c3ccc(NC(=O)Cc4ccccc4)cc3)nc12 | 5 | ? | -1% | 0% | 10% | ?
COc1ccc(C(=O)N2CCc3ccc(C(=O)NC4CCCCC4)cc32)cc1 | / | / | / | / | 23% | /
